# High-throughput results from PubChem BioAssay.
# FUS suppressor = qHTS for Suppressors of FUS Proteinopathy: Primary screen using FUS-linked yeast assay; S. cerevisiae FUS-expressing, growth rescue, OD600, 24 h; 390,000 tested, 0.24% active; Potency, µM (titrated, usually from 76.6 µM), most hits filed as activators;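 note: plate controls were DMSO vehicle for no effect and reference control for full effect; nearly all actives have a fitted effect of over 55% in size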
#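 FUS-expressing yeast, raffinose-pregrown, induced in 2% galactose minimal medium at OD 0.005; compounds in a dilution series, 24hr at 30C. Growth restoration read as absorbance at 600 nm. CP55940 positive control, DMSO negative.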
# aSyn yeast inh = qHTS of alpha-syn Inhibitors; AID 652106, 2013; Yeast expressing alpha-synuclein, growth rescue, BacTiter-Glo, 24 h; Potency, µM (top dose mostly 46.1 µM), without a hit: at the top dose growth rescue (activation), hits mostly activators; 370,000 tested, 0.14% active; note: % of control where 0% means no effect; nearly all actives have a fitted effect of over 65% in size
#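 Readout is rescue of growth in alpha-synuclein-expressing yeast, so inhibitors of toxicity appear as activators. Growth after 24 hr at 30 deg C in galactose medium is quantified by luminescence.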
# TDP43 rescue = qHTS of TDP-43 Inhibitors; TDP-43 expressing yeast growth rescue, BacTiter-Glo, 24 h; Potency, µM (top dose mostly 46.1 µM), inactives show at the highest dose growth rescue (activation), actives largely listed as activators; 410,000 tested, 1.8% active; note: % of control where 0% means no effect; nearly all actives have a fitted effect of over 50% in size
#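 Galactose-induced TDP-43 yeast, OD600=0.02, compound pinned; 24 hr, 30 deg C; BacTiter-Glo luminescence for growth. Inhibitors of TDP-43 toxicity read as activators.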
# Abeta yeast res = qHTS for compounds that reverse cellular toxicity of Amyloid beta (A-beta) peptide in yeast: Primary Screen | yeast expressing A-beta42, growth rescue, OD600, 48 h; response scale: 0% DMSO, 100% iron-clioquinol control | Potency, µM (series often up to 46.1 µM), usual class: activators | 410,000 tested, 0.063% active | AID 1347071, 2019; note: nearly all actives have a fitted effect of over 55% in size
#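 Yeast growth medium received pinned compounds, then yeast cells expressing toxic A-beta were added; plates incubated at 30 C for 48 hr. Growth read as absorbance at 600 nm, normalized to DMSO and equimolar FeCl3 plus clioquinol controls.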
# Numbers without * were called inactive; i = inactive; ? = inconclusive; . = no result given; ! = not confirmed by another sample; [ ] = dose if it differs, or a comment. Only some compounds are listed: those with a hit (about 2.1% of all), similar ones and a draw of the others. Calls come from the whole dose curve; as a rule, active = well fitted curve in the direction sought with a large enough effect; inconclusive = small, poorly fitted or top-dose-only effect, or another doubt; inactive = no such curve, though single readings can be large; an effect the other way counts as inactive or inconclusive. Potency is the fitted concentration of half-maximal effect.
SMILES,FUS suppressor,aSyn yeast inh,TDP43 rescue,Abeta yeast res
O=C(/C=C/c1ccccc1)NC(=S)NNC(=O)Cc1cccs1,i,20µM*,11µM*,?
Cn1c(/C=C/c2ccccc2)nc2ccccc2c1=O,i,-13%,?,i
OC(c1ccccc1)c1nc(-c2ccc(Cl)cc2)cs1 (stereo unspecified),i,?,35µM*,i
Cc1cccc(Oc2ncnc(N)c2[N+](=O)[O-])c1,i,10%,?,i
Clc1ccccc1N/N=C/c1ccc2c(c1)OCO2,i,-20%,18µM*,i
O=C1N[C@@H](Cc2c[nH]c3ccccc23)COC(=O)[C@H](Cc2ccc(F)cc2)C/C=C\C[C@@H]1CC(=O)N(CCO)Cc1ccccc1,28µM*,6%,22%,i
CC(=O)N1N=C(c2cccc([N+](=O)[O-])c2)OC1c1cccc(Br)c1 (stereo unspecified),i,-5%,19%,i
COc1ccc(-n2c(-c3ccc(Br)cc3)nc(=S)c3c2CCCC3)cc1,i,3%,3%,i
CCOc1ccc(CNC(=O)c2c(C)nn(-c3ccc(F)cc3)c2-n2cccc2)cc1,i,-4%,14µM*,i
CC1CCCN(C(=O)c2cc3c(-c4ccc(Cl)cc4)nn(C)c3s2)C1 (stereo unspecified),i,-1%,4%,i
Cc1cccc(Nc2ncnc3onc(-c4cccc(Cl)c4)c23)c1,i,-2%,19%,i
Cc1ccccc1NC(=O)/C(=C/c1ccccc1)c1ccccc1,i,-9%,18%,i
CSc1nc(-c2ccccc2F)c(C#N)c(=O)n1C,i,-1%,20µM*,i
O=C(Nc1nccs1)C1CCN(S(=O)(=O)c2ccc(F)cc2)CC1,i,4%,-6%,i
CN(C(=O)CCc1nc(-c2ccccc2F)no1)c1ccccc1,i,-1%,-9%,i
O=C1Nc2ccccc2C1Cc1ccc(Br)cc1 (stereo unspecified),i,.,16µM*,?
Cc1ccc2nc(-c3ccccc3Cl)cc(C(=O)Nc3cc(C)on3)c2c1,i,9%,18µM*,i
CCC(C)Sc1cc(-c2nc3ccc(C)cn3c2NCc2ccccc2)ccc1OC (stereo unspecified),32µM*!,-56%,29%,i
COC(=O)[C@]12C[C@H](CC(=O)N3CCC(c4ccccc4)CC3)C(=O)N(Cc3cccc4ccccc34)C1=C[C@H](C(C)(C)C)O[C@@H]2C,i,.,.,.
Clc1ccc(-c2nc3ccc(Br)cn3c2Cc2cccc(Cl)c2)cc1,i,2%,32µM*,i
O=C(Nc1ccccc1)N1CCN(c2nc3ccccc3s2)CC1,i,6%,22µM*,i
CCC(C)c1ccc(NC(=S)NCCn2cc(Br)cn2)cc1 (stereo unspecified),i,-1%,-3%[0.397 µM],10µM*
N/C(=N\OC(=O)c1ccc(Br)o1)c1ccccn1,i,0%,14µM*,i
O=C(Nc1ccsc1C(=O)O)c1ccccc1,i,-12%,-18%,i
COc1ccc(/C=N/N2CCOCC2)cc1COc1ccc(Cl)cc1,.,3%,16µM*,i
SMILES,FUS suppressor,aSyn yeast inh,TDP43 rescue,Abeta yeast res
NC(=O)CSc1nc2scc(-c3ccco3)c2c(=O)n1-c1ccccc1,22µM*,-1%,2%,i
O=C(O)Cn1nnnc1SCC(=O)Nc1ccc(F)cc1F,i,3%,-20%,i
CCN1C(=O)[C@H]2[C@@H](c3ccc(-c4ccc(Cl)c(Cl)c4)c(OC)c3)N[C@@](C)(C(=O)OC)[C@H]2C1=O,i,-1%,5%,i
Nc1cc(-c2ccc(Br)cc2)nn1Cc1ccccc1,i,-1%,20µM*,?
COc1ccc(NC2=C(c3ccc(OC)cc3)C(=O)c3ccccc32)cc1,.,1%,5%,i
Cc1oc2c(c1C(=O)c1ccccc1)C(=O)C(=O)c1ccccc1-2,i,21%,16µM*,i
CCC(=O)Nc1ccc(SC#N)cc1C,i,8%,11µM*,i
CCOC(=O)N1CCN(C(=O)c2nn(C)c3c2CSc2ccccc2-3)CC1,i,2%,35µM*,i
COc1cc(CNCCSc2nnnn2C)cc(OC)c1OC,i,-5%,-3%,i
O=C(NC1=NCCS1)c1cc(-c2cccc(Br)c2)nc2ccccc12,.,-24%,22µM*,i
O=C(NCCNc1cc(Cl)ccc1[N+](=O)[O-])c1ccco1,i,1%,24%,i
CC1(C)Cc2c(sc3nc(-c4ccccc4)oc(=O)c23)CO1,i,1%,-9%,i
CC(=O)NC(c1ccccc1)c1nc(-c2cccs2)cs1 (stereo unspecified),i,2%,16µM*,i
NC(=S)NN=Cc1nccc2c(C(F)(F)C(F)(F)C(F)(F)F)cccc12,i,7.1µM*,?,i
Cc1ccc(-c2cc(-c3c(C)nn(C)c(=O)c3N)[nH]n2)cc1,i,10%,2%,i
Cc1ccc(C(=O)N/C(=C/c2ccco2)C(=O)Nc2cccc(C)c2)cc1,32µM*,9%,5%,i
CCc1ccc(Nc2nc(N)nc(CSc3nc4ccccc4s3)n2)cc1,i,1%,25µM*!,?
O=c1c2ccccc2nnn1CSc1ccc2ccccc2n1,.,?,18µM*,i
CSc1ccccc1-c1nc(-c2ccncc2)no1,i,14%,14µM*,i
Cc1ccc(Oc2ncnc(N)c2[N+](=O)[O-])cc1C,i,6%,11µM*,i
O=C(Nc1ccc(Oc2ccccc2)cc1)C1CCN(c2ncccn2)CC1,i,0%,0%,i
O=C1CC(c2ccc(O)c(O)c2)Oc2cc(O)cc(O)c21 (stereo unspecified),i,1%,8%,i
COc1ccc(Cl)cc1-c1cc(C(=O)NCc2cccc(Cl)c2)[nH]n1,i,8%,-18%,i
COCCN1Cc2cccc(C(=O)Nc3ccc(C)c(F)c3)c2C1=O,i,.,13µM*,i
